# Sampled rows, rich in hits. Any-hit rate of the full collection: about 2.5%.
# LGR2 antag – Drosophila LGR2 receptor signaling inhibition. HEK293 LGR2, CRE-luciferase, bursicon-stimulated, 4 h. inhibition, % at 9.99 µM. hit rate 0.35% among 380,000;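 active = drop in luminescence signal, shown as inhibition above about 50% in the replicate tests, limit read from the data, passing the limit was not always enough; inconclusive = probably only some replicates passing the limit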;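 note: agonist challenge used bursicon conditioned medium at about half maximal strength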
# LMP1 NFkB inh – inhibitors of Epstein-Barr LMP1-induced NF-kappaB reporter. hit rate 0.69% among 350,000. LMP1-induced NF-kappaB luciferase reporter cells, luminescence. inhibition, % at 12.5 µM. AID 504558; in the data active = inhibition above about 41%; inconclusive = no clear call, values can overlap the other calls;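 note: 0% = neutral control wells and 100% = reference inhibitor control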
# TROY signal inh – TROY signaling inhibition; hit rate 0.98% among 360,000; inhibition, % at 10 µM; AID 1347056; Q293 LMP1-TROYcd NF-kB luciferase reporter, 4 h;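 active = compounds whose plate-normalised and pattern-corrected inhibition of the luciferase reporter signal at the single screening dose is 50% or more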
# TWEAK Fn14 block – TWEAK-Fn14 signaling inhibition | TWEAK-stimulated Fn14 reporter cells, luciferase luminescence, 8 h | hit rate 2% among 360,000 | AID 1159606 | inhibition, % at 10 µM; in the data active = inhibition above about 50%
# EWS-Fli inh – blocks EWS/Fli oncoprotein-driven transcription. A673 NR0B1-luciferase reporter, viability-normalised. inhibition, % at 12.6 µM. hit rate 0.67% among 350,000. AID 651661;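 active = mean inhibition of at least 50% after viability correction, with every replicate also passing that limit; inconclusive = mean reaches 50% but only one of two replicates passes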;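 note: firefly luciferase signal divided by Alamar Blue viability fluorescence both relative to DMSO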
# The depositor's hits bear a star; ? = inconclusive; . = no result shown.
SMILES,LGR2 antag,LMP1 NFkB inh,TROY signal inh,TWEAK Fn14 block,EWS-Fli inh
O=C(c1ccccc1F)N1CC[C@@H]2[C@H]1c1cc(C#Cc3ccccc3F)ccc1N[C@@H]2CO,-5,.,.,.,-6
Cc1ccc2[nH]c3c(=O)n(CCc4cnc[nH]4)cnc3c2c1,.,1,53*,15,.
COC(=O)/C(=C1/Oc2ccc(C(C)(C)C)cc2S1)C(F)(F)F,-50,-15,33,18,-34
N#C/C(=C(/O)COC(=O)CCC1CCCCC1)c1nc2ccccc2[nH]1,.,-7,-10,89*,.
COc1ccc(-c2csc(NC3OC(=O)c4c3ccc(OC)c4OC)n2)cc1OC (stereo not given),.,16,12,67*,44
Fc1cccc2sc(Nc3nnc(-c4ccccc4)o3)nc12,.,-4,-47,103*,.
CC1CN(c2ncnc3c2cnn3-c2ccc(Cl)cc2)CC(C)O1 (stereo not given),-42,-46,55*,50,-54
CCCc1nnc(NC(=O)c2nc(S(=O)(=O)Cc3ccc(C)cc3)ncc2Cl)s1,-15,22,62*,95*,.
CCOc1ccc2nc(SCC(=O)N3c4ccccc4Sc4ccccc43)c(C#N)cc2c1,.,9,11,-11,2
O=C(C[C@H]1C[C@H]2c3cc(NC(=O)CC4CC4)ccc3O[C@H]2[C@@H](CO)O1)NCc1ccc2c(c1)OCO2,4,.,.,.,5
COc1cc(/C=C2/SC(=S)N(Cc3ccccc3)C2=O)ccc1OS(C)(=O)=O,-14,39,-25,-32,7
c1ccc(-c2nnc(NC3=NCCC3)o2)cc1,35,6,20,53*,10
CC(=O)N(C)c1ccc(N=Nc2c(C)[nH]n(-c3ccccc3)c2=O)cc1,9,0,-5,26,-2
CC(C)C#Cc1ccc2c(c1)O[C@H](CN(C)CC1CCOCC1)[C@@H](C)CN([C@@H](C)CO)S2(=O)=O,-17,.,.,.,22
CCCC(=O)C1=C(O)C(C(=O)OC)C(C)(C)CC1=Nc1ccncc1 (stereo not given),.,77*,-2,-3,.
Cc1cnc(NC(=O)c2ccc(OCC3CCCO3)cc2)s1 (stereo not given),87*,47*,43,85*,64*
C[C@@H]1CN([C@H](C)CO)S(=O)(=O)c2ccc(C#CC3CC3)cc2O[C@@H]1CN(C)C(=O)c1cccnc1,3,.,.,.,-1
COc1cccc(NC(=O)CCc2nc(-c3ccccc3F)no2)c1,-8,-5,-5,17,.
Cc1c(/C(O)=C2/C(=O)C(=O)N(CCN(C)C)C2c2ccc(C(C)C)cc2)cnn1-c1ccccc1 (stereo not given),0,-7,-6,12,5
CC(C)(C)C(=O)Nc1ccc(-c2cc3cc(Cl)ccc3o2)cc1,.,-8,61*,58*,-36
C[C@H](CO)N1C[C@H](C)[C@H](CN(C)C)Oc2ccc(NC(=O)CCCCCC(=O)Nc3ccccc3N)cc2C1=O,7,.,.,.,-9
CCn1c(SC(C)C)nnc1-c1c[nH]c2ccccc12,21,84*,-10,3,-19
C[C@@H]1CN([C@@H](C)CO)S(=O)(=O)c2ccc(C#CC3(O)CCCC3)cc2O[C@@H]1CN(C)C(=O)Nc1ccccc1,5,.,.,.,19
CCCNC(=O)C[C@H]1CC[C@H]2[C@@H](COc3ccc(NC(=O)COC)cc3C(=O)N2C)O1,0,.,.,.,-13
c1ccc(-c2nnc(-c3ccccn3)s2)nc1,60*,47*,28,81*,49
SMILES,LGR2 antag,LMP1 NFkB inh,TROY signal inh,TWEAK Fn14 block,EWS-Fli inh
COc1cccc(NC(=O)N2CCc3nc(NCc4cccc(Oc5ccccc5)c4)ncc3C2)c1,.,.,18,54*,41
OCc1ccc(-c2nn(Cc3ccccc3)c3ccccc23)o1,20,93*,9,6,18
COc1ccccc1N(Cc1ccccc1)S(=O)(=O)c1cccc(C(=O)Nc2cc(C)ccn2)c1,55*,14,55*,66*,.
O=C(Nc1csc([N+](=O)[O-])c1)Nc1c(Cl)cccc1Cl,-14,3,-14,-13,6
COc1cccc(N2CCN(C(=O)c3ccc(CS(=O)c4ccccc4Cl)o3)CC2)c1 (stereo not given),-5,2,6,49,51*
CCS(=O)(=O)NCC[C@@H]1CC[C@H](NC(=O)Cc2ccccn2)[C@@H](CO)O1,-7,.,.,.,2
CCC(=O)N(C)C[C@@H]1Oc2cc(-c3cncnc3)ccc2S(=O)(=O)N([C@@H](C)CO)C[C@H]1C,3,.,.,.,-23
Cc1cc(C)cc(N2C(=O)CS(=O)(=O)C2c2cccc([N+](=O)[O-])c2)c1 (stereo not given),.,.,.,.,-11
CN(C)c1ccc2c(c1)[C@H]1C[C@@H](CC(=O)N3CCCCC3)O[C@@H](CO)[C@H]1O2,14,.,.,.,-3
COc1ccc(NC(=O)Nc2ccc3c(c2)C(=O)N([C@@H](C)CO)C[C@H](C)[C@H](CN(C)C(=O)C2CCCCC2)OCCCC[C@H](C)O3)cc1,-13,.,.,.,7
